# The sample as a whole holds a higher share of hits than the screen did.
# GIRK2 act: GIRK2 channel activators by thallium flux. P48051. HEK293 GIRK2/NPY4 cells, thallium flux fluorescence. activation (% efficacy), % for hits at 37.5 µM. 34,000 tested, under 10 active;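 active means primary screen hit, no activity in plain HEK293 cells, and in GIRK2-only cells above 5% efficacy rising with concentration; inactive means the rest, including fluorescent compounds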;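 further: efficacy is normalized control-subtracted fluorescence 15 s after thallium addition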
# AMPAR-TARP mod: modulates AMPAR-stargazin complexes; O88602+P19491; HEK293 GluA2+stargazin, membrane potential dye (FDSS), glutamate EC50; hits were called plate by plate, in both directions; calls only at 30 µM; actives 3.5% (n = 40,000); AID 1259245;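 active means any of four per-well response measures lying three or more SD from its plate-wide compound average, in either direction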
# Active calls of the source: *; i = inactive; nt = not tested or not shown; + = active, no number; [ ] = remark or other dose.
SMILES,GIRK2 act,AMPAR-TARP mod
COc1ccc(F)cc1S(=O)(=O)NCCC(O)C(C)(C)C (stereo not drawn),i,+
COc1ccc(S(=O)(=O)CCCC(=O)Nc2nc(-c3cccc([N+](=O)[O-])c3)cs2)cc1,i,i
COc1ccc(N(C)S(=O)(=O)c2ccsc2-c2nc(-c3ccc(SC)cc3)no2)cc1,i,+
Cc1cccc(NC(=O)CSc2ccc(NC(=O)C(C)C)nn2)c1C,i,i
CCOc1ccccc1NC(=O)Cc1cc(=O)oc2cc(C)ccc12,i,i
CCOc1cc(/C=C/c2ccc3cccc(O)c3n2)ccc1OC,nt,+
COc1nn(C)cc1C(=O)Nc1ccc2c(c1)N(S(=O)(=O)c1ccc(F)cc1)CCC2,i,i
COC(=O)Cn1c(=NC(=O)C2CCCN(S(C)(=O)=O)C2)sc2cc(Cl)ccc21 (stereo not drawn),i,i
O=C(/C=C/c1ccccc1)NCC1CCN(C(=O)c2cc3ccccc3o2)CC1,i,+
COc1ccc(CSCc2nc3ccccc3[nH]2)cc1OC,i,i
CCOC(=O)CCC(=O)Nc1cccc(N2CCCC2=O)c1,i,i
CCOc1ccccc1NC(=O)CCc1csc(NC(=O)c2cccs2)n1,i,i
O=C(/C=C/c1ccco1)NCC1CCN(Cc2ccsc2)CC1,i,nt
Cc1cccc(COc2cccc(N3CCn4c3nc3c4c(=O)n(C)c(=O)n3C)c2)c1,nt,i
CC12CCC(C(=O)Nc3ccccc3N3CCOCC3)(CC1=O)C2(C)C (stereo not drawn),i,i
CCc1cccc2sc(N(CCN3CCOCC3)C(=O)c3ccc4c(c3)OCCO4)nc12,i,i
CCOc1ccccc1C(=O)NC1CC(=O)N(c2ccc(C)c(C)c2)C1 (stereo not drawn),nt,+
COc1ccc(-c2cc(=O)[nH]c(SCc3nc(-c4ccccc4F)no3)n2)cc1,i,nt
O=C(Nc1ccccc1C(F)(F)F)N1CCN(C(=O)c2cnn3ccccc23)CC1,i,i
COc1ccc(CCC(=O)NCCN2CCC(c3cccs3)CC2)cc1,i,i
COc1ccc(CCC(=O)NCC(O)c2ccc(C(F)(F)F)cc2)cc1 (stereo not drawn),i,nt
Cc1ccc(S(=O)(=O)N2CCN(c3ccc4nnc(C)n4n3)CC2)cc1C,i,+
O=C(NCc1cccs1)NCC1CCN(C(=O)c2cc3ccccc3o2)CC1,i,i
COc1ccc(C)c2sc(NC(=O)c3cc(C)no3)nc12,i,+
CC(=O)N1CCc2ccc(NC(=O)c3ccc(F)c(F)c3)cc21,i,i
SMILES,GIRK2 act,AMPAR-TARP mod
CCCNC(=O)Cn1cnc(-c2ccc(C)cc2)cc1=O,i,i
O=C(CSc1nc(=O)n(CCO)c2c1CCC2)Nc1ccc(F)c([N+](=O)[O-])c1,i,+
CC(=O)c1cccc(NC(=O)c2ccc(COc3ccc(C)cc3)o2)c1,nt,i
COc1ccc(-n2nnnc2SC(C)C(=O)Nc2ccc(C(=O)O)cc2)cc1 (stereo not drawn),nt,+
COc1cccc2sc(NC(=O)c3ccc(S(=O)(=O)C(C)C)cc3)nc12,i,+
Fc1cccc(Cl)c1Cn1c(CN2CCCC2)nc2ccccc21,i,+
O=C(NCC1COC2(CCCC2)O1)C(=O)Nc1ccccc1[N+](=O)[O-] (stereo not drawn),i,i
O=C(CCn1nnc2ccccc2c1=O)N1CCN(C2CCCCC2)CC1,i,i
COc1cccc(C(CNC(=O)COc2ccc(C)cc2)N2CCOCC2)c1 (stereo not drawn),nt,i
CC12CC(NC(=O)N1c1cccc(C(=O)N3CCN(c4ccc(F)cc4)CC3)c1)c1ccccc1O2 (stereo not drawn),i,i
CCOc1ccc2c(c1)sc(=NC(=O)c1ccc(S(=O)(=O)C(C)C)cc1)n2CCOC,i,+
NC(=O)c1ccsc1NC(=O)C1CCN(S(=O)(=O)c2ccc(Cl)cc2)CC1,i,+
COc1ccc(S(=O)(=O)CCCC(=O)N(Cc2ccccc2)c2nc3ccccc3s2)cc1,nt,i
Cc1ccc(NC(=O)Cn2c(=O)n(CC(=O)NCCc3ccccc3)c(=O)c3sccc32)cc1,i,i
COc1ccc(S(=O)(=O)NCC#CCN(C(C)C)C(C)C)cc1OC,nt,i
CCN(CC)CCSc1ccnc2c1c(=O)n(C)c(=O)n2C,i,+
COc1ccc(-c2ccc(C)c(NC(=O)c3ccccc3OC)c2)nn1,i,+
CCc1cc(CC)n(-c2nc3c(c(=O)n(Cc4ccccc4)c(=O)n3C)n2CCOC)n1,nt,+
CC(=O)NCCc1nc2ccccc2n1CCCOc1cc(C)ccc1C(C)C,i,+
COc1cccc2sc(NC(=O)c3cc(C)n(C)n3)nc12,i,+
CC(C)NC(=O)CSc1nnc2n(Cc3ccccc3)c(=O)c3ccc(C(=O)NC(C)C)cc3n12,i,+
COc1cc(C(=O)Nc2cc3c4c(c2)CC(=O)N4CCC3)cc(OC)c1OC,i,i
CNC(=O)c1nsc(C(=O)NCc2cccc(C(F)(F)F)c2)c1N,i,i
CCOC(=O)NCc1nc2ccccc2n1Cc1ccccc1F,i,+
O=S(=O)(Cc1ccccc1Cl)NCC1(O)CCCC1,i,i
SMILES,GIRK2 act,AMPAR-TARP mod
CN(c1ccsc1C(=O)Nc1cccc(Cl)c1)S(=O)(=O)c1ccccc1,i,i
O=C(CS(=O)(=O)Cc1ccccc1)N1CCN(c2nc3c(Cl)cccc3s2)CC1,i,+
COc1ccc(Cl)cc1NC(=O)Nc1ccc2c(c1)N(C(=O)C(C)C)CCC2,i,nt
COc1ccc(C(=O)N2N=C(c3ccccc3OC)CC2c2ccc3nccnc3c2)cc1 (stereo not drawn),i,i
Cc1ccc(Nc2cc(C)nc3c4c(C)cc(C)nc4nn23)cc1,i,i
CCCNC(=O)CCCCn1c(=O)c2ccccc2n(CC(=O)Nc2cccc(SC)c2)c1=O,i,i
O=c1[nH]c2sc3c(c2c(=O)n1-c1ccccc1)CCCC3,i,i
O=C(Cn1c(=O)c(CNc2ccccc2)cc2cc3c(cc21)OCCO3)Nc1ccc2c(c1)OCCO2,i,i
CCOCCSc1ccnc2c1c(=O)n(C)c(=O)n2C,nt,+
COc1ccc(-n2nnc3c(N4CCN(C(=O)c5cccc6ccccc56)CC4)ncnc32)cc1,nt,+
CCOC(=O)N1CCN(C(=O)Cc2nnc(-c3cccc(Br)c3)o2)CC1,i,nt
Cc1cc(NC(=O)C(=O)NCC2(c3cccs3)CCCC2)c2ccccc2n1,6.0%*[75 µM],nt
CCOC(=O)C1C(=O)CC(C)(O)C(C(=O)OCC)C1c1cccs1 (stereo not drawn),i,i
Cc1cccc(Nc2ccc(N3CCN(C(=O)C4CCCO4)CC3)nn2)n1 (stereo not drawn),i,nt
COCCNC(=O)C(=O)NCc1ccco1,i,i
COCCNC(=O)Cn1nc2c(c1NC(=O)c1ccco1)CSC2,i,i
Cc1nn(C2CCS(=O)(=O)C2)c(C)c1CC(=O)Nc1cccc(NS(C)(=O)=O)c1 (stereo not drawn),i,i
O=C(CCCS(=O)(=O)c1ccccc1)Nc1nc2ccccc2s1,i,i
CCOc1ccccc1S(=O)(=O)N1CC2CC1C(=O)O2 (stereo not drawn),i,i
CCC(C(=O)NCCOc1ccc2nnc(-c3ccc(OC)cc3)n2n1)c1ccccc1 (stereo not drawn),i,i

# Assay outcomes: PubChem BioAssay, several laboratories
